gsp antag = qHTS for Antagonists of gsp, the Etiologic Mutation Responsible for Fibrous Dysplasia/McCune-Albright Syndrome: qHTS. gsp-mutant cells, cAMP HTRF, 30 min. Potency, µM (doses to about 76.9 µM), actives largely listed as inhibitors. 340,000 compounds, 0.4% hits. AID 624288, 2012; calls by dose curve; cell line not stated here;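 note: intracellular cAMP measured with PDE inhibitor Ro 20-1724 present during compound exposure; nearly all actives have a fitted effect of over 65% in size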
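Measurement of cellular cAMP by homogeneous time-resolved fluorescence following a 30 min compound exposure at 37C. The PDE inhibitor […] was present throughout; the assay buffer was DPBS with 0.05% BSA and 0.005% Tween 20.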
gsp agonist = qHTS for Agonist of gsp, the Etiologic Mutation Responsible for Fibrous Dysplasia/McCune-Albright Syndrome: qHTS. gsp mutant cells, cAMP HTRF, 30 min. Potency, µM (titrated, usually from 76.9 µM), hits mostly activators. 340,000 compounds, 0.13% hits. AID 624287, 2012; active = well fitted activation curve with a large enough effect; inconclusive = small, poorly fitted or top-dose-only effect, or another doubt; inactive = no such curve, though single readings can be large or run the other way; cell line not stated here;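 note: phosphodiesterase inhibitor Ro 20-1724 added with compounds to block cAMP breakdown; nearly all actives have a fitted effect of over 60% in size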
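Cells stably selected in G418 were plated at 2000/well, grown 16-24 hr, then given compounds in DMSO with the PDE inhibitor […] (300 uM solution added) for 30 min at 37C; cAMP was read by HTRF.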
Akt phos inh = HTS Assay for Inhibitors of Akt Phophorylation: Primary Screen; 360,000 compounds, 0.32% hits; activity change, % for hits at 50 µM; Neuro2A IGF-stimulated pAkt S473 HTRF, 20 min; stronger effect = lower value; in the data active = activity change below about -80%; inconclusive = mostly about -51% to -80%
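Neuro2A cells (4,500/well, DMEM with 0.5% FBS) were treated with compound at a single 50 µM final concentration, stimulated with 6 nM IGF for 20 min at 37 °C, and lysed. Phospho-Akt Ser473 was read by HTRF as 665/615 ratio ×10^4.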
RXFP1 antagonist = qHTS Assay for Antagonists of the Relaxin Receptor RXFP1; Relaxin receptor 1 (Homo sapiens), Q9HBX9; HEK293-RXFP1, relaxin-stimulated cAMP HTRF, 30 min; stronger effect = lower value; activity change, negative = inhibition, % at 57.5 µM; 350,000 compounds, 0.59% hits;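 active = activity change of -60% or lower, but not beyond a set lower limit; inconclusive = change between -60% and -40%, or beyond the set limit; inactive = change above -40%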
Target sequence (Q9HBX9 whole entry, looked up): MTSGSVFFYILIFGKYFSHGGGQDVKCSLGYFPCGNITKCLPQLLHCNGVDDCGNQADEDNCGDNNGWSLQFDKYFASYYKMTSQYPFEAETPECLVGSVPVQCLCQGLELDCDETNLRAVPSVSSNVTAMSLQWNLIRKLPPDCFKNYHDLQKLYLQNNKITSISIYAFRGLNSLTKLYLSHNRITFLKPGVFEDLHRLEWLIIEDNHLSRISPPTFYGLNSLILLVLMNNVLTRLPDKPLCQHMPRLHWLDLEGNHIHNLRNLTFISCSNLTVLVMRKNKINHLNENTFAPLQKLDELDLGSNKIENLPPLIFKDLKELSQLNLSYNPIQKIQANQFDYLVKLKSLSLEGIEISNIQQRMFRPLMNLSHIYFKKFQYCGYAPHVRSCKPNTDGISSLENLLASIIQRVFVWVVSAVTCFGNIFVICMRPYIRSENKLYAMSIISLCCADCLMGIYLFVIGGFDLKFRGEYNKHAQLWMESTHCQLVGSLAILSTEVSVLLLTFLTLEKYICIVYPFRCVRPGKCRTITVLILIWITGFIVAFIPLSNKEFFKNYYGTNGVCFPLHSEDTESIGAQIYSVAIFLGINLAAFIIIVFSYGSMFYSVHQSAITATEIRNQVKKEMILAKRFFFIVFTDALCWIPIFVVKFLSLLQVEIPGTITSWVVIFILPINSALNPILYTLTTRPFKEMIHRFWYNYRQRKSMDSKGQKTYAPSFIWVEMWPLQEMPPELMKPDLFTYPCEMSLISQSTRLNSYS
RXFP1 ag = qHTS Assay for Agonists of the Relaxin Receptor RXFP1 | Relaxin receptor 1 (Homo sapiens), Q9HBX9 | HEK293T-RXFP1 cAMP TR-FRET, 30 min; response scale: percent of porcine relaxin response, buffer zero | Potency, µM (doses to about 57.5 µM), most hits filed as activators | 370,000 compounds, 0.3% hits | AID 2676, 2010; active = well fitted activation curve with a large enough effect; inconclusive = small, poorly fitted or top-dose-only effect; note: nearly all actives have a fitted effect of over 60% in size
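HEK293 cells stably expressing RXFP1, treated 30 min at 37C with compounds plus PDE4 inhibitor Ro 20174; cAMP measured by HTRF TR-FRET. Normalized to buffer and 29 nM porcine relaxin; EC50 by Hill fit.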
ClpP mod = qHTS Assay for Activators of ClpP | ATP-dependent Clp protease proteolytic subunit (Bacillus subtilis (strain 168)), P80244 | purified B. subtilis ClpP, FRET peptide cleavage, 20 min | Potency, µM (series often up to 57.5 µM) | 340,000 compounds, 1.9% hits; active = well fitted falling curve with a large enough effect; inconclusive = small, poorly fitted or top-dose-only effect; inactive = no such curve, though single readings can be large or run the other way; note: the source files actives as falling curves though it sought activators and does not explain the sign; nearly all actives have a fitted effect of over 65% in size
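Purified B. subtilis ClpP, 10 microg/mL final in Tris/HCl pH8 with KCl, BSA, glycerol and Tween-20, cleaved an Abz/nitrotyrosine-quenched decapeptide. Fluorescence (ex 320, em 430) was read at 0 and 20 min at room temperature. Delta was normalized to 5.8 microM ADEP and DMSO/no-enzyme controls.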
A number is an active result; [ ] = another dose, or the depositor's remark. Sampled rows, rich in hits. Any-hit rate of the full collection: about 2.7%.

Results for N#Cc1ccc(-c2ccc(OCC(O)Cn3nnc4ccccc43)cc2)cc1 (stereo not given) ?
gsp antag: 32µM; gsp agonist: inactive; Akt phos inh: inactive; RXFP1 antagonist: inactive; RXFP1 ag: inactive; ClpP mod: inconclusive

How did COc1ccc(C(=O)Sc2ccc(Cl)cc2)cc1OC do in these assays?
gsp antag: inactive[15.4 µM]; gsp agonist: inactive; Akt phos inh: -127%; RXFP1 antagonist: inactive; RXFP1 ag: inactive; ClpP mod: inactive

What do the screens show for `CCOc1ccc(C(=O)NCCS(=O)(=O)N2CCN(c3ccccc3F)CC2)cc1OCC`?
RXFP1 antagonist: inactive; RXFP1 ag: inactive; ClpP mod: inactive

Results for COc1ccc(NC(=O)c2cc(-c3ccc(C)o3)nc3ccccc23)c(OC)c1 ?
gsp antag: inconclusive; gsp agonist: inactive; Akt phos inh: inactive; RXFP1 antagonist: inactive; ClpP mod: inactive

Results for COc1ccc(OCC(=O)Nc2ccc(C(=O)OCc3cc(=O)n4nc(C)sc4n3)cc2)cc1 ?
RXFP1 antagonist: inactive; RXFP1 ag: inactive; ClpP mod: inactive

Results for COc1cccc2c(=O)c(C/C=C(/C)Cl)c(C)[nH]c12 ?
gsp antag: inactive; gsp agonist: inactive; Akt phos inh: inactive; RXFP1 antagonist: inactive; RXFP1 ag: inactive; ClpP mod: 16µM

Results for CC1=CC(c2ccc(Cl)cc2)n2nc(NS(=O)(=O)c3ccc(C)cc3)nc2N1 (stereo not given) ?
gsp antag: inactive; gsp agonist: inconclusive; Akt phos inh: inactive; RXFP1 antagonist: inactive; RXFP1 ag: inactive; ClpP mod: 22µM

How did COc1cc(NC(=O)CSc2nc(-c3cccs3)cc(C(F)(F)F)n2)cc(OC)c1OC do in these assays?
RXFP1 ag: inactive; ClpP mod: inactive

Results for CCOC(=O)N1CCN(S(=O)(=O)c2ccc(C(=O)Nc3nc4ccc(F)cc4s3)cc2)CC1 ?
gsp antag: inconclusive; gsp agonist: inactive; Akt phos inh: inactive; RXFP1 antagonist: inactive; RXFP1 ag: inactive; ClpP mod: inactive

How did Fc1ccc(CSc2ccc3nnc(-c4cccs4)n3n2)cc1 do in these assays?
gsp antag: 32µM; gsp agonist: inactive; Akt phos inh: inactive; RXFP1 antagonist: inactive; RXFP1 ag: inactive; ClpP mod: inactive

How did Cc1cccc(-c2cc3nc(C)c(C)c(NCCCn4ccnc4)n3n2)c1 do in these assays?
gsp antag: inactive; gsp agonist: inactive[15.4 µM]; Akt phos inh: inactive; RXFP1 antagonist: -98; RXFP1 ag: inactive

What do the screens show for `CCOc1cc(-c2ccc(OC(=O)c3ccc(C)cc3)c(OC)c2)cc(=O)c2c(C)oc(C)c12`?
RXFP1 antagonist: -64; RXFP1 ag: inactive; ClpP mod: inactive

What do the screens show for `COc1cc2c(cc1NC(=O)COc1ccc3ccccc3c1)oc1ccccc12`?
gsp antag: inactive; gsp agonist: inactive; Akt phos inh: inactive; RXFP1 antagonist: inactive; RXFP1 ag: inactive; ClpP mod: 3.2µM

What do the screens show for `CCN1C(=O)CC(N2CCC(Nc3ccc(OC)cc3)CC2)C1=O` (stereo not given)?
gsp antag: inactive[15.4 µM]; gsp agonist: inactive; Akt phos inh: -106%; RXFP1 antagonist: inactive; RXFP1 ag: inactive; ClpP mod: inactive

How did CCCN1CCN(c2cc3c(cc2F)c(=O)c(S(=O)(=O)c2ccc(Cl)cc2)cn3C)CC1 do in these assays?
RXFP1 antagonist: inactive; RXFP1 ag: inactive; ClpP mod: 15.8µM

What do the screens show for `CCOc1ccc(NC(=O)C2CC(C)=C(C)CC2C(=O)O)cc1` (stereo not given)?
gsp antag: inactive; gsp agonist: inactive; Akt phos inh: -119%; RXFP1 antagonist: inactive; RXFP1 ag: inactive; ClpP mod: inactive

How did O=C(CNC(=O)c1ccc(F)cc1)OCc1cc(=O)n2ccsc2n1 do in these assays?
RXFP1 ag: inconclusive; ClpP mod: inactive

What do the screens show for `CCOc1ccc(CCNC(=O)c2cnc3sc(N4CCOCC4)nn3c2=O)cc1`?
RXFP1 antagonist: inactive; RXFP1 ag: inactive; ClpP mod: inconclusive

Results for O=C(CCN1CCN(C(c2ccccc2)c2ccccc2)CC1)N/N=C/c1ccc(O)cc1O ?
gsp antag: inactive; gsp agonist: inactive; Akt phos inh: inactive; RXFP1 antagonist: inactive; RXFP1 ag: inactive; ClpP mod: inactive

How did CC(=O)N/C(=C\c1ccc(C)o1)C(=O)NCc1ccccc1 do in these assays?
gsp antag: inactive; gsp agonist: inactive[15.4 µM]; Akt phos inh: inactive; RXFP1 antagonist: inactive; RXFP1 ag: inactive; ClpP mod: inactive

How did O=C(C1CC1)N1CCN(Cc2ccccc2)CC1 do in these assays?
gsp antag: inactive; gsp agonist: inactive[15.4 µM]; Akt phos inh: inactive; RXFP1 antagonist: inactive

How did Fc1ccc(-c2cc(C(F)(F)F)nc(NCc3ccccc3)n2)cc1 do in these assays?
RXFP1 ag: inactive; ClpP mod: 22µM

How did Cc1cc(C(=O)CSc2nc(N)cc(=O)[nH]2)c(C)n1CC1CCCO1 (stereo not given) do in these assays?
gsp antag: inactive; gsp agonist: inactive; Akt phos inh: inactive; RXFP1 antagonist: inactive

How did COc1ccc2oc(C(=O)OCC(=O)NC3CCCCC3)c(C)c2c1 do in these assays?
gsp antag: inactive; gsp agonist: inactive; Akt phos inh: inactive; RXFP1 antagonist: inactive; RXFP1 ag: inactive; ClpP mod: 16µM

How did O=C(COc1ccc(Br)cc1Br)NC(=S)N1CCCc2ccccc21 do in these assays?
gsp antag: inactive; gsp agonist: inactive; Akt phos inh: -92%; RXFP1 antagonist: inactive; RXFP1 ag: inactive; ClpP mod: inactive

How did O=C(CSc1nc(-c2cccs2)cc(C(F)(F)F)n1)NCc1ccccc1 do in these assays?
gsp antag: inactive; gsp agonist: inactive; Akt phos inh: inactive; RXFP1 antagonist: inactive; RXFP1 ag: inactive; ClpP mod: 35µM

How did Fc1ccc(C2=CC(c3ccc(Br)o3)n3ncnc3N2)cc1 (stereo not given) do in these assays?
gsp antag: inconclusive; gsp agonist: inactive; Akt phos inh: inactive; RXFP1 antagonist: inactive; RXFP1 ag: inactive; ClpP mod: 32µM

Results for CSc1nc(Sc2ccccc2Cl)c2ccccc2n1 ?
gsp antag: inactive; gsp agonist: inactive; RXFP1 antagonist: inactive; RXFP1 ag: inconclusive; ClpP mod: 32µM

What do the screens show for `COc1ccc(NC(=O)CCSc2nc(-c3ccc(OC)cc3)cc(C(F)(F)F)n2)cc1`?
RXFP1 ag: inconclusive; ClpP mod: inactive
